Assay results published in PubChem BioAssay AID1159580 (chemical genetic matrix, 2015).
Screen size: about 5,500 compounds; about 2,000 (36%) were called active. About 18% were inconclusive and are not listed. No stated cut-off is given here; in the data, active means normalized growth mostly below about 0.91 (no sharp cut-off); inconclusive means no clear call, values can overlap the other calls; inactive means mostly above about 0.92. Some of the results follow.

Assay: chemical genetic growth profiling, strain panel (AID 1159580);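 further: tested at 20 µM; growth read once vehicle control cultures reached saturation at 30 °C; 1 = growth at the plate median or of vehicle wells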
Conditions: S. cerevisiae deletion strains, growth OD

Measured: normalized growth

CC(=O)Nc1cccc(O)c1
inactive: locus YAL013W, strain DEP1, stronger effect = lower value 1 | locus YAL021C, strain ccr4, stronger effect = lower value 1.01 | locus YAL026C, strain drs2, stronger effect = lower value 1.03 | locus YAL030W, strain snc1, stronger effect = lower value 1.01 | locus YBL061C, strain skt5, stronger effect = lower value 1.01 | locus YBR009C, strain hhf1, stronger effect = lower value 0.984 | locus YBR021W, strain FUR4, stronger effect = lower value 1.01 | locus YBR023C, strain chs3, stronger effect = lower value 1.03 | locus YBR171W, strain sec66, stronger effect = lower value 1.02 | locus YBR229C, strain ROT2, stronger effect = lower value 1.01 | locus YBR231C, strain swc5, stronger effect = lower value 1 | locus YBR279W, strain paf1, stronger effect = lower value 1.02 | locus YCL011C, strain gbp2, stronger effect = lower value 1.04 | locus YCL016C, strain dcc1, stronger effect = lower value 1.05 | locus YCL029C, strain bik1, stronger effect = lower value 0.993 | locus YCL061C, strain MRC1, stronger effect = lower value 1.01 | locus YCL069W, strain vba3, stronger effect = lower value 1.01 | locus YCR088W, strain abp1, stronger effect = lower value 1.02 | locus YDL005C, strain med2, stronger effect = lower value 1.02 | locus YDL035C, strain GPR1, stronger effect = lower value 0.992 | locus YDL040C, strain nat1, stronger effect = lower value 0.999 | locus YDL074C, strain BRE1, stronger effect = lower value 1.02 | locus YDL101C, strain DUN1, stronger effect = lower value 1.02 | locus YDL134C, strain PPH21, stronger effect = lower value 0.983 | locus YDL185W, strain tfp1, stronger effect = lower value 0.993 | locus YDL192W, strain arf1, stronger effect = lower value 1.01 | locus YDR001C, strain nth1, stronger effect = lower value 1.01 | locus YDR069C, strain doa4, stronger effect = lower value 1.03 | locus YDR101C, strain arx1, stronger effect = lower value 0.989 | locus YDR137W, strain rgp1, stronger effect = lower value 1.03 | locus YDR150W, strain NUM1, stronger effect = lower value 0.998 | locus YDR159W, strain sac3, stronger effect = lower value 0.954 | locus YDR162C, strain NBP2, stronger effect = lower value 0.999 | locus YDR195W, strain ref2 0.986 | locus YDR297W, strain sur2, stronger effect = lower value 0.998 | locus YDR318W, strain mcm21, stronger effect = lower value 1.01 | locus YDR334W, strain swr1, stronger effect = lower value 1.02 | locus YDR335W, strain msn5, stronger effect = lower value 1.01 | locus YDR388W, stronger effect = lower value 0.998 | locus YDR392W, strain spt3, stronger effect = lower value 0.99 | locus YDR502C, strain sam2, stronger effect = lower value 0.986 | locus YEL003W, strain gim4, stronger effect = lower value 1 | locus YEL037C, strain rad23, stronger effect = lower value 1 | locus YEL061C, strain CIN8 (second series), stronger effect = lower value 1 | locus YEL061C, strain CIN8, stronger effect = lower value 1.01 | locus YER015W, strain faa2, stronger effect = lower value 1.02 | locus YER016W, strain bim1, stronger effect = lower value 1.03 | locus YER110C, stronger effect = lower value 1 | locus YER111C, strain swi4, stronger effect = lower value 1.01 | locus YER155C, strain BEM2 (second series), stronger effect = lower value 0.999 | locus YER155C, strain BEM2, stronger effect = lower value 1.01 | locus YER167W, strain BCK2, stronger effect = lower value 1 | locus YFR010W, strain ubp6, stronger effect = lower value 0.994 | locus YGL078C, strain dbp3, stronger effect = lower value 0.994 | locus YGL086W, strain mad1, stronger effect = lower value 0.99 | locus YGL167C, strain pmr1, stronger effect = lower value 1.01 | locus YGL173C, strain kem1, stronger effect = lower value 0.987 | locus YGL227W, strain vid30, stronger effect = lower value 1.02 | locus YGL240W, strain doc1, stronger effect = lower value 0.977 | locus YGL248W, strain PDE1, stronger effect = lower value 1.02 | locus YGL253W, strain hxk2, stronger effect = lower value 1.04 | locus YGR078C, strain PAC10, stronger effect = lower value 1.01 | locus YGR135W, strain pre9, stronger effect = lower value 1.02 | locus YGR252W, strain gcn5, stronger effect = lower value 1 | locus YHR013C, strain ard1, stronger effect = lower value 1.04 | locus YHR027C, strain rpn1, stronger effect = lower value 1.01 | locus YHR030C, strain SLT2, stronger effect = lower value 1 | locus YHR079C, strain IRE1 (second series), stronger effect = lower value 0.997 | locus YHR094C, strain hxt1, stronger effect = lower value 0.997 | locus YHR129C, strain ARP1, stronger effect = lower value 1.01 | locus YHR142W, strain chs7, stronger effect = lower value 1.04 | locus YHR200W, strain rpn10, stronger effect = lower value 0.996 | locus YIL066C, strain RNR3, stronger effect = lower value 1 | locus YIL073C, strain SPO22, stronger effect = lower value 1.02 | locus YIL125W, strain kgd1, stronger effect = lower value 0.994 | locus YIR030C, strain dcg1, stronger effect = lower value 0.991 | locus YJL092W, strain hpr5, stronger effect = lower value 1.01 | locus YJL095W, strain BCK1 (second series), stronger effect = lower value 1.03 | locus YJL095W, strain BCK1, stronger effect = lower value 1.03 | locus YJL115W, strain asf1, stronger effect = lower value 1.02 | locus YJL129C, strain trk1, stronger effect = lower value 1.04 | locus YJL134W, strain LCB3, stronger effect = lower value 1.02 | locus YJL154C, strain vps35, stronger effect = lower value 1.01 | locus YJL164C, strain tpk1, stronger effect = lower value 1.03 | locus YJL166W, strain qcr8, stronger effect = lower value 0.982 | locus YJL168C, strain set2, stronger effect = lower value 1.02 | locus YJL187C, strain SWE1 (second series), stronger effect = lower value 1.02
